# High-throughput results from PubChem.
# Tgondii IFNg: blocks Toxoplasma gondii growth in the presence of IFN-gamma | Toxoplasma gondii growth in IFN-gamma-treated host cells; stronger effect = lower value | activity change, negative = inhibition, % (no concentration beside the values) | hit rate 3.8% among 69,000 | AID 1259416; in the data active = activity change below about -70%, passing the limit was not always enough;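 also: host cells are HeLa cells infected with Toxoplasma gondii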
# Numbers without * were called inactive; ! = not active in a repeat. This is one part of a sample in which hits are shown more often than they occur.
SMILES,Tgondii IFNg
Cc1ccnc(NC(c2ccc(C)s2)c2ccc3cccnc3c2O)c1 (centres undefined),46
CCc1c(C(C)=O)oc2ccc3c(C)cc(=O)oc3c12,20
Cc1cc(C)n(CCC2CC(=O)Nc3nn(Cc4ccccc4)c(C)c32)n1 (centres undefined),9
Cc1ccc(S(=O)(=O)Nc2ccc3c(c2)C(=O)N([C@H](C)CO)C[C@@H](C)[C@@H](CN(C)S(=O)(=O)c2cccs2)OCCCC[C@H](C)O3)cc1,-117*
O=C(C[C@@H]1CC[C@@H]2[C@H](COC[C@@H](O)CN2Cc2ccc(Oc3ccccc3)cc2)O1)N1CCN(c2ccccc2)CC1,-52
CC(C)CCN1c2nc(Nc3cc(F)c(O)c(F)c3)ncc2N(C)C(=O)C1C (centres undefined),-84*
Cc1nc(CN2C(=O)COC3(CCN(CC4CC4)CC3)C2C)cs1 (centres undefined),-1
CCc1cccc(NC(=O)CN2C(=O)CCc3cc(S(=O)(=O)N4CCC(C)CC4)ccc32)c1,-127*
Cc1cc(C)cc(NC(=O)NCC2CCN(Cc3cnn(C)c3)C2)c1 (centres undefined),2
C[C@H](CO)N1C[C@H](C)[C@H](CN(C)C(=O)c2ccccc2)Oc2cc(-c3cccc(C#N)c3)ccc2S1(=O)=O,-69
CN(C)C(=O)N1CCC(c2cc3c(ncn3C)c(NCc3ccccc3)n2)CC1,5
Cc1cccc(-c2nc(CN3CCN(Cc4cc(=O)oc5cc(C)ccc45)CC3)c(C)o2)c1,0
O=C(CN1CCC(c2nc3ccccc3[nH]2)CC1)N1CCCc2ccccc21,-7
Cc1ccc(NC(=O)C(=O)NCCc2sc(-c3ccc(F)cc3)nc2C)cc1,76
Cc1c(CNC(=O)Nc2ccccc2)sc2ccccc12,-79*
CCOc1ccccc1C(=O)N1CCC2(CC1)Nc1ccc(Cl)cc1-n1cccc12,-104*
COc1ccc(-c2nc3c(s2)CN(S(=O)(=O)c2ccc(C)cc2)CC3)cc1OC,-87*
CC(C)CCN1Cc2c(C(=O)Nc3cccc(F)c3)ncn2-c2ccccc2S1(=O)=O,-83*
C[C@]12CCC(=O)C=C1CC[C@@H]1[C@@H]2CC[C@@]2(C)[C@H]1CC[C@]2(O)C(=O)CO,3
COc1ccc(-c2nc(C)c(CCNC(=O)C(=O)Nc3ccccc3C)s2)cc1OC,-76*
O=C(CCN1CCN2CCCCC2C1)N1c2ccccc2Sc2ccc(Cl)cc21 (centres undefined),-12
C[C@H]1CN([C@@H](C)CO)C(=O)c2c(c3ccccc3n2C)-c2ccccc2CO[C@H]1CN(C)C(=O)[C@H](Cc1ccccc1)N(C)C,-48
CS(=O)(=O)c1cccc(CNc2nc(Nc3ccc4c(c3)CCC(=O)N4)ncc2C(F)(F)F)c1,-68
CNC[C@H]1Oc2ccc(NS(=O)(=O)c3ccc(OC)cc3)cc2C(=O)N([C@H](C)CO)C[C@@H]1C,-10
Cc1nc(-c2ccccn2)nc(N2CCN(CCO)CC2)c1Cl,-14
SMILES,Tgondii IFNg
CN1c2ccc(-c3ccccc3)cc2[C@@H]2[C@@H](CCN2C(=O)CC2CC2)[C@@H]1CO,-47
CCc1cc(=O)[nH]c(C2CCCN2C(=O)CCc2cc(OC)no2)n1 (centres undefined),68
c1coc(CN2C[C@@H](OCCCn3cccn3)[C@@H]3OCCC[C@@H]32)c1,-30
O=C(Nc1ccc(Cl)cc1)ONC(=O)c1ncc(C(F)(F)F)cc1Cl,15
CCc1ccc(Nc2nc(C(=O)NCc3cccc(OC)c3)nc3ccccc23)cc1,-72*
CCC(=O)Nc1cccc(C(=O)NCCS(C)(=O)=O)c1,3
COCC(NC1CSCCSC1)c1ccnn1C (centres undefined),-3
O=C(Oc1ccc(Br)cc1C(=S)N1CCCCC1)c1ccccc1,50
CCCN1C(=O)CCc2cc(NC(=O)c3cc(F)cc(F)c3)ccc21,-52
Cn1ccc2cc(CCC(=O)N3CCCC3)ccc21,15
CCOC(=O)c1cc2c(n(-c3ccccc3)c1=O)CC(C)(C)CC2=O,-12
Cn1cnnc1Sc1nc2c(c(=O)n(C)c(=O)n2C)n1C,-1
C[C@@H]1CN([C@H](C)CO)C(=O)c2c(c3ccccc3n2C)-c2ccccc2CO[C@@H]1CN(C)S(=O)(=O)c1ccc([N+](=O)[O-])cc1,-24
CC(C)(C)c1ccc2c(c1)OCCOCCOCCOCCO2,-21
Cc1ccc(N2CCCC3(CCN(Cc4ccc(Cl)c(F)c4)C3)C2)nn1 (centres undefined),-8
CCc1ccccc1NC(=O)c1nnn(Cc2nc(-c3cccc(Cl)c3)oc2C)c1C,32
Cc1cc(NC(=O)c2cccc(CN3CCNC(=O)C3)c2)n(C)n1,-39
CN(C)C(=O)N1C[C@@H](C(=O)N2CCCO2)C[C@@H]2OCC[C@@H]21,10
CC1CCN(S(=O)(=O)c2ccc3c(c2)CCC(=O)N3CC(=O)NC(C)C)CC1,33
CC(C)CC(=O)N1CCC[C@@]2(C(=O)N(C)C)CN(c3ccccn3)C[C@H]2C1,4
COc1ccc(CNC(=O)c2ccc(-c3nc(CN4CCc5ccccc54)c(C)o3)cc2)cc1OC,142
O=C(c1cnc2ccccc2c1)N1CCC2(CC(=O)N(c3cccc(F)c3)C2)C1 (centres undefined),-74*
